IL1B secr inh: qHTS for Inhibitors of Inflammasome Signaling: IL-1-beta AlphaLISA Primary Screen. 360,000 compounds, 4.7% hits. activity change, % at 57.5 µM. THP-1 LPS/ATP IL-1B secretion, AlphaLISA, 16 h; active compounds read low; in the data active = activity change below about -50%; inconclusive = mostly about -30% to -49%
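Secreted IL-1B measured by AlphaLISA bead assay after 16 h compound exposure of THP-1 cells; compounds (final up to 57.5 uM) added 1 h before LPS (250 ng/mL) and ATP (1.25 mM) stimulation; lower signal means less secretion.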
Giardia kill: Small Molecules that selectively kill Giardia lamblia: qHTS | Giardia lamblia trophozoite viability | activity change, % at 7.66 µM, hits read low | 340,000 compounds, 0.15% hits | AID 540267, 2011; in the data active = activity change below about -80%; inconclusive = between about -30% and that limit;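 also: parasites exposed to compound for two days anaerobically before the ATP read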
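Luminescence from cellular ATP indicates surviving trophozoites (100 cells/well) following 48 hrs anaerobic compound treatment at 37 deg C; signal develops 15-30 min at room temperature.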
TDP1 inh: qHTS Assay for Inhibitors of Tyrosyl-DNA Phosphodiesterase (TDP1); Tyrosyl-DNA phosphodiesterase 1 (Homo sapiens), Q9NUW8; recombinant TDP1, AlphaScreen DNA substrate cleavage; Potency, µM (top dose mostly 130 µM), for the others: at the top dose activity change, negative = inhibition, actives largely listed as inhibitors; 350,000 compounds, 0.28% hits; AID 485290, 2010; also: potency is read from the fitted curve at half-maximal effect; nearly all actives have a fitted effect of over 40% in size
Target sequence (Q9NUW8 whole entry, looked up): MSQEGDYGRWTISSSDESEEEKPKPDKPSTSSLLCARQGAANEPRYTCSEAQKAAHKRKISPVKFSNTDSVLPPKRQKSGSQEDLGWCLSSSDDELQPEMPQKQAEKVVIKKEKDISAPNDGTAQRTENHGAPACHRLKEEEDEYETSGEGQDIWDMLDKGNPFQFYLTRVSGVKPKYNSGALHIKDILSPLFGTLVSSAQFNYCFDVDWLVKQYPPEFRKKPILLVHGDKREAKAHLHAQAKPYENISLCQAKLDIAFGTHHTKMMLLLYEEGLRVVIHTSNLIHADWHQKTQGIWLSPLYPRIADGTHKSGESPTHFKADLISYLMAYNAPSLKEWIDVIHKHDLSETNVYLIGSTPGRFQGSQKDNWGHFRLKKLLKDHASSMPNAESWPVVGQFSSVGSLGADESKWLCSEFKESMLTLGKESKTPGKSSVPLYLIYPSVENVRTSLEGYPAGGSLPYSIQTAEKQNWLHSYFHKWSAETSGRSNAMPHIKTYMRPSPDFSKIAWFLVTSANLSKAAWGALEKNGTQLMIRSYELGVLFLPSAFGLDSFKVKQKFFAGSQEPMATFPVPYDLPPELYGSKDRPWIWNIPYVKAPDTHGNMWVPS
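Recombinant human Tdp1 (E. coli-expressed, 1 nM final) preincubated with compounds 15 min at room temperature, then 5'-biotin/3'-phosphotyrosine-FITC DNA substrate (15 nM final) added for 5 min. AlphaScreen beads (10 ug/ml final) added 10 min; cleavage lowers signal.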
TDP1 cell noCPT: qHTS for Inhibitors of human tyrosyl-DNA phosphodiesterase 1 (TDP1): qHTS in cells in absence of CPT; DT40 Tdp1-/- hTDP1 cells, no CPT, ATP luminescence, 48 h; Potency, µM (top dose mostly 46.2 µM), without a hit: at the highest dose activity change, negative = growth inhibition, hits mostly inhibitors; 420,000 compounds, 15% hits; AID 686978, 2013; also: potency is read from the fitted curve at half-maximal effect; nearly all actives have a fitted effect of over 55% in size
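Stably hTDP1-transfected Tdp1-null chicken DT40 cells were treated with library compounds minus camptothecin and grown for at least 48 hr at 37 °C, after which cellular ATP was quantified by luminescence.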
ELG1 DNA repair: qHTS screen for small molecules that inhibit ELG1-dependent DNA repair in human embryonic kidney (HEK293T) cells expressing luciferase-tagged ELG1; Potency, µM (titrated, usually from 46.1 µM), without a hit: at the top dose activity change, negative = inhibition, usual class: inhibitors; 330,000 compounds, 2.3% hits; HEK293T ELG1-luciferase reporter, luminescence, 16 h; DNA damage induced by 5-fluorouridine; AID 504467, 2011; also: potency is read from the fitted curve at half-maximal effect; nearly all actives have a fitted effect of over 55% in size
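Step one: seed 2,000 cells per well. Step two: pin-transfer compound or DMSO alongside 5-fluorouridine. Step three: incubate 16 hr, 37 °C, 5% CO2. Step four: add ONE-Glo, wait 30 min, read luminescence.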
TDP1 cell CPT: qHTS for Inhibitors of human tyrosyl-DNA phosphodiesterase 1 (TDP1): qHTS in cells in presence of CPT; 420,000 compounds, 12% hits; Potency, µM (top dose mostly 46.2 µM), without a hit: at the top dose activity change, negative = growth inhibition, most hits filed as inhibitors; chicken DT40 Tdp1-/-;hTDP1 cells + 20 nM CPT, ATP luminescence, 48 h; AID 686979, 2013; also: potency is read from the fitted curve at half-maximal effect; nearly all actives have a fitted effect of over 55% in size
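Chicken DT40 Tdp1-/- cells complemented with human TDP1, 400 cells/well, exposed to compounds plus 20 nM camptothecin for at least 48 h at 37 C; viability read as ATP content by CellTiter-Glo luminescence.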
* marks the source's active call; other numbers are inactive results; i = inactive; ? = inconclusive; . = not tested or not shown; [ ] = remark or other dose. Only some compounds are listed: those with a hit (about 19% of all), similar ones and a draw of the others. Unless noted, calls follow the shape of the dose curve; as a rule, active = well fitted curve in the direction sought with a large enough effect; inconclusive = small, poorly fitted or top-dose-only effect, or another doubt; inactive = no such curve, though single readings can be large; an effect the other way counts as inactive or inconclusive. % is scaled to controls: 0 for no effect and ±100 for the full control effect.

SMILES	IL1B secr inh	Giardia kill	TDP1 inh	TDP1 cell noCPT	ELG1 DNA repair	TDP1 cell CPT
Cc1noc(C)c1NC(=O)N(C)C[C@H]1OCCCC[C@@H](C)Oc2ccc(NC(=O)Nc3ccc(F)cc3)cc2C(=O)N([C@@H](C)CO)C[C@H]1C	11	.	.	18µM*	.	?
COc1ccc(CNC(=O)c2ccc(CS(=O)Cc3ccccc3Cl)o2)cc1 (stereo unspecified)	.	.	8%	18µM*	.	?
Cc1ccc(C)c(N2CCN(C(=O)c3cnn(C(C)(C)C)c3C3CCN(C(=O)OC(C)(C)C)CC3)CC2)c1	.	.	-1%	?	.	18µM*
CC(=O)c1cccc(NC(=O)CN(c2ccc(C)cc2)S(=O)(=O)c2cccc3nonc23)c1	-8	1	3%	?	-18%	?
Cc1ccc2c(c1)nnn2C1CCN(CC(=O)NNC(=O)c2ccco2)CC1	13	-17	1%	-10%	-11%	-1%
CC(=O)c1ccc(NC(=O)CSc2nnc(NC(=O)C3CC3)s2)cc1	0	31	2%	6%	11%	15%
O=[N+]([O-])c1cccc2c(N3CCCC3)ccnc12	-64*	?	-5%	8.2µM*	?	8.2µM*
CSc1ncccc1C(=O)Nc1ccc(F)c(F)c1F	-9	12	5%	-17%	-5%	-7%
Cc1ccc(-c2ocnc2C(=O)Nc2nc(C)cs2)cc1	0	0	.	-25%	?	-10%
Cc1cccc(NC(=O)c2c(C)cc(C)nc2SCC(=O)c2ccccc2)c1	.	.	1%	16µM*	.	?
Cc1cccc(N2CCN(C(=O)c3ccc4c(c3)CCN4S(C)(=O)=O)CC2)c1C	-51*	-10	3%	?	?	13µM*
COc1ccc(N/C(N)=N/c2nc(C)cc(C)n2)cc1	82	.	.	?	.	-21%
Cn1ncn2c(=O)c3c(nc12)-c1ccccc1CC31CCCC1	63	15	-3%	?	-21%	?
O=C(Cc1cccc(NC(=O)C2CCN(C(=O)C3CCCCC3)CC2)c1)Nc1cccc(C(=O)N2CCCCC2)c1	1	?	.	-14%	.	-2%
COc1ccc(-c2csc(NC(=O)CN3C(=O)CCC3=O)n2)c(OC)c1	-27	13	-4%	-3%	8%	6%
CN(C)CCCN(C(=O)/C=C/c1cccs1)c1nc2c(F)cccc2s1	-105*	-7	6%	21µM*	1%	21µM*
CCOC(=O)C1(CCc2ccccc2)CCN(C(=O)c2occc2C)CC1	-12	-13	3%	15µM*	?	?
O=C(CCSCCc1ccccn1)Nc1ccc(Cc2ccncc2)cc1	1	3	3%	-18%	6%	0%
COc1ccc(-c2noc(-c3cc(-c4ccc(F)cc4)n[nH]3)n2)cc1	.	.	0%	?	.	6.5µM*
CCn1c(=O)c2cc(C(=O)N3CCN(c4cccc(Cl)c4)CC3)sc2c2ccccc21	.	.	5%	23µM*	.	15µM*
CC(C)NC(=O)C1(C)CCN1C(=O)C1(c2ccccc2)CCCC1 (stereo unspecified)	52	.	.	?	.	?
CN(CC(=O)Nc1cccc(F)c1)C(=O)c1ccncc1	11	-1	4%	2%	18%	8%
CC1=NN(CCC#N)C(=O)/C1=C/c1ccc(N(C)C)cc1	-7	5	5%	?	10%	9%
NCCCNc1nc(N)c([N+](=O)[O-])c(NC2CCCCC2)n1	-16	-3	.	3.7µM*	?	4.1µM*
O=C(CCNS(=O)(=O)c1ccc(OC(F)(F)F)cc1)Nc1cccc(S(=O)(=O)N2CCCC2)c1	-5	-13	.	?	.	18µM*
SMILES	IL1B secr inh	Giardia kill	TDP1 inh	TDP1 cell noCPT	ELG1 DNA repair	TDP1 cell CPT
CC1CCc2sc(C(=O)N/N=C/c3ccc([N+](=O)[O-])cc3)cc2C1 (stereo unspecified)	4	-9	3%	-1%	-3%	8%
COCC1CCCN(Cc2ccc3c(c2)CN(C(=O)c2ccc(OC)nc2OC)CCO3)C1 (stereo unspecified)	.	.	.	-16%	.	8%[9.04 µM]
C/C(=N\NC(=O)C(N)=O)c1cccc(C(F)(F)F)c1	2	-4	3%	-1%	16%	7%
Cc1cccc(N2CCN(C(=O)C3CCN(S(=O)(=O)c4ccc5c(c4)oc(=O)n5C)CC3)CC2)c1C	.	.	-4%	3.7µM*	.	4.6µM*
Cc1ccc(C)c(N2N=C(C(=O)Nc3ccccc3N3CCCC3)CCC2=O)c1	i	12	11%	21µM*	?	?
CCOc1ccccc1C(=O)Nc1nnc(Cc2ccc(OC)c(OC)c2)s1	9	-11	.	?	-27%	-30%
COc1cc(C2Nc3cccc4cccc(c34)N2)ccc1OC(C)=O	0	-2	-2%	16µM*	-2%	16µM*
Cc1cccc(NC(=O)CN2CCN(C(=O)c3cccc(-n4cnnn4)c3)CC2)c1C	-11	-6	1%	-20%	12%	?
O=C(Cn1cc(SCc2c(F)cccc2Cl)c2ccccc21)N1CCCCCC1	.	.	-3%	?	.	23µM*
O=S(=O)(c1ccc(Cl)s1)N1CCN(C/C=C/c2ccccc2)CC1	-11	14	6%	?	-17%	16µM*
CCOc1ccc(NC(=S)NC(=O)c2c(Br)cnn2C)c([N+](=O)[O-])c1	-4	-1	8%	23µM*	24%	21µM*
COC(=O)c1c(NC(=O)c2ccc(S(=O)(=O)N3CCCCC3)cc2)sc2c1CCN(C)C2	.	.	-8%	4.6µM*	.	4.6µM*
CCOC(=O)c1nc2cc3n(c(C)c-2c1C)C(C)C(CC)=C3C (stereo unspecified)	-73*	-2	.	18µM*	.	21µM*
O=S(=O)(c1ccc(Cl)s1)N1CCN(Cc2ccccc2)CC1	20	?	-1%	16µM*	-9%	?
O=C(COc1ccc(Br)cc1)NCCCNC(=O)c1ccncc1	-11	8	1%	14%	13%	-11%

Assay outcomes (PubChem)
